# Laboratory results reported in ChEMBL document CHEMBL1201862, “PubChem BioAssay data set” (2004).
# Hit rate of the full screen: of about 55,000 sequences, about 3,800 (6.9%) were called active. No stated cut-off is given here; in the data, active = GI50 up to about 1.1 µM and inactive = higher. A selection follows. Entries with a potency or affinity are not part of this list.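 Method: 48-hour compound exposure of cells in 96-well plates, five concentrations, linear interpolation of endpoints. GI50 is the concentration that inhibits growth by half.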
# Tested on: CAKI-1
# Assay: NCI tumour cell line growth inhibition, 48 h
row,Substance,GI50 [µM]
1,"[Bis(aminomethyl)pentamethylenesilane]dichloropaltinum(II), CHEMBL2146202",2.26
2,"[Bis(aminomethyl)tetramethylenesilane]tetrachloropaltinum(IV), CHEMBL2146189",5.92
3,"[Bis(aminomethyl)diethylsilane]tetrachloroplatinum(IV), CHEMBL2146203",4.06
4,"[Bis(aminomethyl)ethylmethylsilane]tetrachloroplatinum(IV), CHEMBL2146192",1.19
5,"CISPLATIN, CHEMBL11359",1.99
6,"[Bis(aminomethyl)dimethylsilane]tetrachloroplatinum(IV), CHEMBL2146190",4.05
7,"[Bis(aminomethyl)dimethylsilane]dichloroplatinum (II), CHEMBL2146201",12
8,"[Bis(aminomethyl)pentamethylenesilane]tetrachloropaltinum(IV), CHEMBL2146204",2.14
9,"mu-(1,7-nanodiamine-N,N')bis-(cis-aminedichloroplatimum (II)), CHEMBL2146215",50.6
10,"[Bis(aminomethyl)tetramethylenesilane]dichloropaltinum(II), CHEMBL2146205",13.6
11,"cis-Bis[[(trimethylsilyl)methyl]amino]tetrachloroplatinum(IV), CHEMBL2146191",11.9
